p53null 39C tox – p53 null cell cytotoxicity, nonpermissive temperature; H1299 p53-null (neo) cells, 39C, ATPlite viability, 24 h; Potency, µM (series often up to 46.1 µM), for inactives: at the top dose activity, negative = cell killing, most hits filed as cytotoxic; 0.97% of 55,000 active; AID 904;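 further: potency means the concentration at half of the fitted maximal effect; 0% = DMSO only and -100% = full killing by 100 µM tamoxifen; nearly all actives have a fitted effect of over 50% in size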
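ATP-luminescence viability readout (ATPlite, 20 min RT) after 24 hr compound treatment at 39C of H1299-neo or H1299-p53A138V cells; titration up to 46 uM; normalized to DMSO and 100 uM tamoxifen; Hill-fit AC50.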
GPR32 ag – activates human resolvin D1 receptor GPR32 | O75388 | CHO-K1 GPR32 beta-arrestin PathHunter luminescence, 90 min; zero percent set by DMSO-only wells | activation, % at 76.9 µM | 2.5% of 48,000 active;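 active means activation of at least 60% and not above a set upper limit, about 1 call in 100 departs from these limits; inconclusive means activation of 40% to 60%, or above that upper limit; inactive means activation under 40%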; further: 0% is about no effect
Target sequence (O75388 whole entry, looked up): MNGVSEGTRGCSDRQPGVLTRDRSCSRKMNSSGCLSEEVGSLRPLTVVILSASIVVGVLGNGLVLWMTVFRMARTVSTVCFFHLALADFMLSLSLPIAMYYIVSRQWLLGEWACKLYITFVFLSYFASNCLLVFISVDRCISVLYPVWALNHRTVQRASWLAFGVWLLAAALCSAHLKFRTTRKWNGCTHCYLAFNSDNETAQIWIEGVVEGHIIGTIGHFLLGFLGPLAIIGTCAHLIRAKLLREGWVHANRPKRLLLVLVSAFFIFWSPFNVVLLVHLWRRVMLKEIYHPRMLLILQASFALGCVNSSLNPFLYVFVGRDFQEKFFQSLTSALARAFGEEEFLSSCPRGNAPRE
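CHO-K1 cells stably expressing ProLink-tagged GPR32 and Enzyme Activator-tagged beta-arrestin were seeded at 2,500 cells/well overnight, exposed to compounds for 90 min at 37 °C, then read by beta-Gal complementation chemiluminescence after 1 h detection reagent.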
FH mod – Identification of activators of human fumarate hydratase by quantitative high-throughput screening. Fumarate hydratase, mitochondrial (Homo sapiens), P07954. FH coupled MDH/diaphorase resazurin fluorescence, 15 min. Potency, µM (highest dose often 79.9 µM), without a hit: at the top dose activity change, negative = inhibition, hits mostly inhibitors. 0.22% of 54,000 active; further: potency means the concentration at half of the fitted maximal effect; on the % scale 0 is the no-effect control and ±100 the full control effect; the screen sought activators but most active calls are inhibition curves; nearly all actives have a fitted effect of over 45% in size
p53null 32C kill – selectivity test: cytotoxicity in p53 null cells, permissive temperature; AID 903; H1299-neo p53 null cells, ATP luminescence, 24 h, 32C; Potency, µM (titrated, usually from 46.1 µM), without a hit: top-dose activity change, negative = cytotoxicity, actives largely listed as cytotoxic; 0.62% of 55,000 active;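 further: potency means the concentration at half of the fitted maximal effect; 0% = DMSO only and -100% = full killing by 100 µM tamoxifen; nearly all actives have a fitted effect of over 55% in size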
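Cells lacking p53 (H1299-neo) are plated at 600 per well and allowed to settle overnight at 37C. Test compounds (up to 46 uM) are added and held 24 hours at 32C, then ATP is quantified by luminescence.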
* = called active by the depositor; ! = a repeat was not active; [ ] = dose if it differs, or a comment. In the library only some 2.9% were active in any assay of this set; here they are far more common. Unless noted, the call rests on the fitted dose curve; in most records, active means well fitted curve in the direction sought with a large enough effect; inconclusive means small, poorly fitted or top-dose-only effect, or another doubt; inactive means no such curve, though single readings can be large; an effect the other way counts as inactive or inconclusive.

How did Cc1nc2c(-c3ccccc3)c(C)nn2c(C)c1CCC(=O)Nc1ccccc1F do in these assays?
p53null 39C tox: 19.0%; GPR32 ag: 60.5*; FH mod: -10.1%; p53null 32C kill: -4.5%

How did COc1ncc(-c2ccc3c(Nc4cc(Oc5cc(F)cc(F)c5)cc(C(=O)O)c4)c(S(=O)(=O)NC4CC4)cnc3c2)c(OC)n1 do in these assays?
FH mod: -1.2%

What do the screens show for `Cc1ccccc1NC(=O)c1c(NC(=O)c2ccncc2)sc2c1CCC(C(C)(C)C)C2` (stereo unspecified)?
p53null 39C tox: 14.3%; GPR32 ag: 72.5*; FH mod: inconclusive; p53null 32C kill: -9.5%

Results for CCOc1ccc(N2CC(c3nc4ccccc4n3CCC3CCCCC3)CC2=O)cc1 (stereo unspecified) ?
p53null 39C tox: 35.3%; GPR32 ag: 4.7; FH mod: inconclusive; p53null 32C kill: 24.4%

What do the screens show for `C=CC1(C)C=C2CC[C@H]3[C@@](C)(C(=O)O)CCC[C@]3(C)C2CC1` (stereo partly specified)?
FH mod: -1.5%[53.3 µM]

How did Nc1c(C(=O)Nc2ccc(C(F)(F)F)cc2)sc2nc(-c3cccs3)ccc12 do in these assays?
p53null 39C tox: 15.4%; GPR32 ag: 70.8*; FH mod: -4.2%; p53null 32C kill: 2.6%

How did COc1cc(Nc2nc(SCC(=O)c3ccc(Cl)c(Cl)c3)nc3ccccc23)cc(OC)c1 do in these assays?
p53null 39C tox: 21.1%; GPR32 ag: -25.5; FH mod: -9.9%; p53null 32C kill: -1.4%

What do the screens show for `CC(C)CN(CC(=O)N(CCCN1CCCC1=O)CC(N)=O)C(=O)CNCCc1ccccc1F`?
FH mod: 12.8%

What do the screens show for `COc1ccccc1OCc1nc(-c2cccc(C)c2)no1`?
p53null 39C tox: inconclusive; GPR32 ag: 76.8*; FH mod: -28.2%; p53null 32C kill: inconclusive

How did Cc1cccc(OCCCSc2nc(-c3ccc(C(C)(C)C)cc3)nc3cc(=O)[nH]n23)c1C do in these assays?
p53null 39C tox: 12.6µM*; GPR32 ag: -26.0; FH mod: inconclusive; p53null 32C kill: 43.4%

How did C=C(C)C(O)COc1ccc(CC(=O)O)cc1 (stereo unspecified) do in these assays?
FH mod: 8.0%

Results for O=C(Nc1ccccc1)Nc1ccc(-c2ccc(C(=O)C3CCCC3C(=O)O)cc2)cc1 (stereo unspecified) ?
FH mod: -17.0%

Results for O=C(Nc1ccc(Br)cc1)C1CCCN(S(=O)(=O)c2ccc(Br)s2)C1 (stereo unspecified) ?
p53null 39C tox: -26.7%; GPR32 ag: 81.9*; FH mod: 1.9%; p53null 32C kill: -10.5%

How did COc1cccc(C(=O)Nc2nnc(C(C)C)s2)c1 do in these assays?
p53null 39C tox: -5.1%; p53null 32C kill: -18.9%

What do the screens show for `CC(=O)Nc1ccc2nc(SCCOc3ccccc3)sc2c1`?
p53null 39C tox: -9.7%; GPR32 ag: 118.3*; FH mod: -5.5%; p53null 32C kill: -2.1%

What do the screens show for `CC(Oc1ccc(F)cc1)C(=O)N1CCC(c2nc3ccccc3s2)CC1` (stereo unspecified)?
p53null 39C tox: 1.6%; GPR32 ag: 67.2*; FH mod: -6.6%; p53null 32C kill: -14.3%

What do the screens show for `C=C1/C(=C/C=C2\CCC[C@]3(C)[C@@H]([C@H](C)/C=C/[C@H](O)C4CC4)CC[C@@H]23)C[C@@H](O)C[C@@H]1O`?
FH mod: -14.5%

How did Cc1cc(OCC(=O)N2CCC(c3nc4ccccc4s3)CC2)ccc1Cl do in these assays?
p53null 39C tox: inconclusive; GPR32 ag: 78.0*; FH mod: inconclusive; p53null 32C kill: 26.8%

Results for CCOc1ccccc1N1CC(c2nc3ccccc3n2CCCCOc2cc(C)ccc2C)CC1=O (stereo unspecified) ?
p53null 39C tox: 12.6µM*; GPR32 ag: -8.6; FH mod: -14.8%; p53null 32C kill: inconclusive

Results for CCOc1ccccc1N1CC(c2nc3ccccc3n2CCOc2ccc(C(C)(C)C)cc2)CC1=O (stereo unspecified) ?
p53null 39C tox: 20µM*; GPR32 ag: 72.9*; FH mod: -4.9%; p53null 32C kill: inconclusive

How did C[C@@H]1O[C@@H](O[C@H]2[C@H](O)[C@@H](O)[C@H](OC(=O)[C@]34CCC(C)(C)C[C@H]3C3=CCC5[C@@]6(C)CC[C@H](O[C@@H]7O[C@H](C(=O)O)[C@@H](O)[C@H](O)[C@H]7O)C(C)(C)C6CC[C@@]5(C)[C@]3(C)CC4)O[C@@H]2CO)[C@H](O)[C@H](O)[C@H]1O (stereo partly specified) do in these assays?
FH mod: -11.2%[20.6 µM]

What do the screens show for `CCOc1ccc(Cc2nccc3cc(OCC)c(OCC)cc23)cc1OCC`?
GPR32 ag: 88.3*; FH mod: -4.5%[53.3 µM]

How did O=C(NCCc1csc(-c2cccnc2)n1)c1cccc(C(F)(F)F)c1 do in these assays?
p53null 39C tox: 10.6%; GPR32 ag: 68.4*; FH mod: -4.8%; p53null 32C kill: -8.1%

What do the screens show for `COc1ccc(C)cc1NC(=O)Cn1c(=O)oc2cc(S(=O)(=O)N3CCCCC3)ccc21`?
p53null 39C tox: -11.0%; GPR32 ag: 84.0*; FH mod: -2.0%; p53null 32C kill: -12.3%

How did COCCCNC(=O)c1[nH]c2cc(OC)ccc2c1Sc1ccc(C)cc1 do in these assays?
p53null 39C tox: 15.8µM*; GPR32 ag: -3.5; FH mod: -29.9%; p53null 32C kill: -13.0%

What do the screens show for `CC(C)(O)c1ccc2c(c1)ncn2-c1cccc(-c2ccccc2C#N)c1`?
FH mod: -0.1%

How did O=C(Nc1ccc2oc(-c3ccc(Br)cc3)nc2c1)c1cc2ccccc2o1 do in these assays?
p53null 39C tox: -5.3%; GPR32 ag: 13.2; FH mod: -3.5%; p53null 32C kill: 1.6%

Results for O=C(NC1Cc2ccccc2N(C[C@@H](O)CO)C1=O)c1cc2cc(Cl)sc2[nH]1 (stereo partly specified) ?
FH mod: 2.5%

Results for Cn1nc(-c2ccc(C(=O)Nc3cccc(C(F)(F)F)c3)cc2)c2ccccc2c1=O ?
p53null 39C tox: -19.4%; GPR32 ag: 4.5; FH mod: -3.0%; p53null 32C kill: -15.0%

What do the screens show for `CCOC(=O)Nc1ccc(NCc2ccc(F)cc2)nc1N`?
GPR32 ag: -2.3; FH mod: 12.6µM*!

Results for O=C(CSc1nccn1Cc1ccc(Cl)cc1)Nc1nc2ccccc2s1 ?
p53null 39C tox: 14.1µM*; GPR32 ag: 0.1; FH mod: -21.9%; p53null 32C kill: 51.8%

How did CCC1CCCCN1CCCNC(=O)c1cc2c(Cl)nc3ccc(C)cc3c2s1 (stereo unspecified) do in these assays?
p53null 39C tox: 20µM*; GPR32 ag: -5.9; FH mod: -15.2%; p53null 32C kill: -2.9%

Results for Cc1ccccc1NC(=O)Nc1ccc2nc(N3CCN(C)CC3)cc(C)c2c1 ?
p53null 39C tox: -1.1%; GPR32 ag: 30.7; FH mod: 3.2%; p53null 32C kill: 2.1%

What do the screens show for `Cc1ccccc1NS(=O)(=O)c1ccc2[nH]cc(C(=O)NC3CCCCC3)c(=O)c2c1`?
p53null 39C tox: -3.0%; GPR32 ag: -9.3; FH mod: inconclusive; p53null 32C kill: inconclusive

Results for COc1ccc(CNC(=O)Cn2c(=O)oc3cc(S(=O)(=O)N4CCCCCC4)ccc32)cc1 ?
p53null 39C tox: 25.9%; GPR32 ag: 60.6*; FH mod: -21.2%; p53null 32C kill: -20.9%

High-throughput results: PubChem BioAssay, National Center for Advancing Translational Sciences (NCATS)
